{"source": "the supplement of paper PMC10121225", "note": "Structures can show the parent of a compound that is named as a salt.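 Also: immunostained co-cultures imaged by high-content microscopy, Z-score per plate against mean and SD of 0.1% DMSO wells, compounds added on differentiation day 18, analysed day 21.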"}
{"system": "hN + hpA co-culture (H1 iNGN2 human neurons + human primary astrocytes)", "assay": "presynaptic density (SYNAPSIN1 puncta per MAP2 neurite area), Z-score vs DMSO controls; higher = more presynaptic puncta (synapse-promoting)", "conditions": "3 µM; 72 h"}
{"smiles": "O=C(CCCCCCC(=O)Nc1ccc([C@H]2O[C@@H](CSc3nc(-c4ccccc4)c(-c4ccccc4)o3)C[C@@H](c3ccc(CO)cc3)O2)cc1)NO", "note": "[Tubacin]", "presynaptic density (Z-score)": 0.79}
{"smiles": "C[C@]1(O)C[C@@H](c2nc(-c3ccc4ccc(-c5ccccc5)nc4c3)c3c(N)nccn32)C1", "note": "[OSI-906 (Linsitinib)]", "presynaptic density (Z-score)": 0.349}
{"smiles": "COc1ccnc2[nH]cc(C(=O)C(=O)N3CCN(C(=O)c4ccccc4)C[C@H]3C)c12", "presynaptic density (Z-score)": 0.386}
{"smiles": "CC(=O)OCC(=O)NCCCOc1cccc(CN2CCCCC2)c1", "presynaptic density (Z-score)": -0.62}
{"smiles": "COc1cc2c(cc1-c1c(C)noc1C)ncc1[nH]c(=O)n([C@H](C)c3ccccn3)c12", "note": "[I-BET 151 hydrochloride]", "presynaptic density (Z-score)": 3.55}
{"smiles": "COC(=O)C1=C(C#N)NC(C)=C(C(=O)OC(C)C)C1c1cccc([N+](=O)[O-])c1", "note": "(stereo not given) [Nilvadipine]", "presynaptic density (Z-score)": -0.965}
{"smiles": "O[C@@H](COc1cccc2ncccc12)CN1CCN(C2c3ccccc3[C@@H]3[C@H](c4ccccc42)C3(F)F)CC1", "note": "(stereo not given in full)", "presynaptic density (Z-score)": -1.51}
{"smiles": "C[C@H]1COC2(CCN(c3nc(=O)c4cc(C(F)(F)F)cc([N+](=O)[O-])c4s3)CC2)O1", "note": "(racemic) [BTZ043 Racemate]", "presynaptic density (Z-score)": 0.635}
{"smiles": "COc1cc2c(N3CCN(C(=O)Nc4ccc(OC(C)C)cc4)CC3)ncnc2cc1OCCCN1CCCCC1", "presynaptic density (Z-score)": -0.158}
{"smiles": "N#CC(=C(N)Sc1ccccc1N)C(C#N)=C(N)Sc1ccccc1N", "note": "[1,4-Diamino-2,3-dicyano-1,4-bis[2-aminophenylthio]butadiene]", "presynaptic density (Z-score)": -0.048}
{"smiles": "Cc1[nH]c2ccccc2c1C1=C(NCCc2ccc(F)cc2)C(=O)N(C)C1=O", "presynaptic density (Z-score)": -0.562}
{"smiles": "Cc1ccc2c(=O)c3cccc(CC(=O)O)c3oc2c1C", "note": "[DMXAA (Vadimezan)]", "presynaptic density (Z-score)": -1.15}
{"smiles": "COc1cc2c(cc1OC)CN(CCc1ccc(NC(=O)c3cc(OC)c(OC)cc3NC(=O)c3cnc4ccccc4c3)cc1)CC2", "note": "[Tariquidar]", "presynaptic density (Z-score)": -0.47}
{"smiles": "COc1c(O)cc2c(c1O)[C@@H]1O[C@H](CO)[C@@H](O)[C@H](O)[C@H]1OC2=O", "presynaptic density (Z-score)": 0.361}
{"smiles": "NC1(c2ccc(-c3nc4ccn5c(=O)[nH]nc5c4cc3-c3ccccc3)cc2)CCC1", "presynaptic density (Z-score)": -1.01}
{"smiles": "O=C(O)c1ccc(Nc2ncc3c(n2)-c2ccc(Cl)cc2C(c2c(F)cccc2F)=NC3)cc1", "presynaptic density (Z-score)": -0.286}
{"smiles": "C[C@]1(c2nc3c(C(N)=O)cccc3[nH]2)CCCN1", "note": "[Veliparib (ABT-888)]", "presynaptic density (Z-score)": 0.43}
{"smiles": "CN(C)CCCCC(=O)Nc1ccc(NC(=S)NC(=O)c2ccc(C(C)(C)C)cc2)cc1", "note": "[Tenovin-6]", "presynaptic density (Z-score)": -0.671}
{"smiles": "COC1CC2CCC(C)C(O)(O2)C(=O)C(=O)N2CCCCC2C(=O)OC(C(C)CC2CCC(OP(C)(C)=O)C(OC)C2)CC(=O)C(C)C=C(C)C(O)C(OC)C(=O)C(C)CC(C)C=CC=CC=C1C", "note": "(stereo not given) [Ridaforolimus (Deforolimus]", "presynaptic density (Z-score)": 0.509}
{"smiles": "CC(C)c1noc(N2CCC(COc3ccc(-c4ccc(S(C)(=O)=O)cc4)nc3)CC2)n1", "presynaptic density (Z-score)": 0.0886}
{"smiles": "O=C(c1ccc(F)cc1)N1CCCC(c2nc(-c3ccc(F)cc3)no2)C1", "note": "(stereo not given)", "presynaptic density (Z-score)": -0.851}
{"smiles": "Cc1cc(C(C)(C)C)c(O)c(C)c1CC1=NCCN1", "note": "[Oxymetazoline HCl]", "presynaptic density (Z-score)": -0.235}
{"smiles": "O=C(O)c1cccc(-c2noc(-c3ccccc3F)n2)c1", "note": "[Ataluren (PTC124)]", "presynaptic density (Z-score)": -0.0102}
{"smiles": "CCc1cncnc1N1CCN(Cc2nc3ccc(C(F)(F)F)cc3[nH]2)CC1", "presynaptic density (Z-score)": -0.739}
{"smiles": "N#C[C@@H]1CCCN1C(=O)CNC12CC3CC(CC(O)(C3)C1)C2", "note": "[Vildagliptin (LAF-237)]", "presynaptic density (Z-score)": 0.854}
